# According to PubChem BioAssay (NCI):
# Compounds without any hit were thinned out: in the full panel of roughly 83,000, 20% have a hit.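 Method: cells in 96-well plates; compound added at one concentration; 48 h incubation; percent growth measured; values under 10 scored active.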 Unmarked numbers belong to inactive results. The source made the active and inactive calls.
# Tests used:
# Assay in all cases: NCI-60 one-dose screen, 48 h (100 = growth as untreated, 0 = no growth, -100 = all killed)
# Conditions in all cases: 10 µM unless noted
# SR leukemia = tested on: SR leukemia
# RPMI-8226 leukemia = tested on: RPMI-8226 leukemia
# OVCAR-8 ovarian = tested on: OVCAR-8 ovarian
# OVCAR-5 ovarian = tested on: OVCAR-5 ovarian
# OVCAR-4 ovarian = tested on: OVCAR-4 ovarian
# SK-OV-3 ovarian = tested on: SK-OV-3 ovarian
# IGROV1 ovarian = tested on: IGROV1 ovarian
# OVCAR-3 ovarian = tested on: OVCAR-3 ovarian
# HS 578T breast = tested on: HS 578T breast
# NCI/ADR-RES ovarian = tested on: NCI/ADR-RES ovarian
# T-47D breast = tested on: T-47D breast
# BT-549 breast = tested on: BT-549 breast
# MDA-MB-435 melanoma = tested on: MDA-MB-435 melanoma
# SW-620 colon = tested on: SW-620 colon
# MCF7 breast = tested on: MCF7 breast
# HCT-116 colon = tested on: HCT-116 colon
# HCC-2998 colon = tested on: HCC-2998 colon
# KM12 colon = tested on: KM12 colon
# MDA-MB-468 breast = tested on: MDA-MB-468 breast
SMILES,growth (SR leukemia),growth (RPMI-8226 leukemia),growth (OVCAR-8 ovarian),growth (OVCAR-5 ovarian),growth (OVCAR-4 ovarian),growth (SK-OV-3 ovarian),growth (IGROV1 ovarian),growth (OVCAR-3 ovarian),growth (HS 578T breast),growth (NCI/ADR-RES ovarian),growth (T-47D breast),growth (BT-549 breast),growth (MDA-MB-435 melanoma),growth (SW-620 colon),growth (MCF7 breast),growth (HCT-116 colon),growth (HCC-2998 colon),growth (KM12 colon),growth (MDA-MB-468 breast)
C=C1CCC2C3(C)COC(c4cc(F)cc(F)c4)OC3CCC2(C)C1CC(O)C1=CCOC1=O (stereo not drawn),28.6%,11%,16.2%,87%,53.1%,102%,60.1%,61.4%,70.4%,14.5%,40.5%,-12.9% (active),60%,-44.2% (active),15.3%,-33.8% (active),45.8%,60.5%,–
COc1ccc2oc3c4[nH]c5ccccc5c4c4c(c3c2c1)C(=O)N(C(=O)OC(C)(C)C)C4=O,-5.86% (active),-10.4% (active),-20.1% (active),6.78% (active),-6.75% (active),-25.3% (active),-1.25% (active),-33.7% (active),-1.85% (active),-17.9% (active),-7.22% (active),-44.2% (active),-26.4% (active),6.81% (active),-25.9% (active),1.65% (active),23.2%,-18.9% (active),–
CCCS(=O)(=O)N1CCCC(C(=O)Nc2nc3ccc(NC(=O)c4ccc(F)c(OC)c4F)cc3s2)C1 (stereo not drawn),16.2%,12.4%,26.6%,86%,32.3%,61.1%,63.3%,48.9%,29.4%,19.9%,-0.579% (active),-11.9% (active),36.4%,81.6%,13.1%,31.1%,72.5%,41.3%,–
CC(C)(C)OC(=O)/C=C/c1cccc2c1C(=O)NC(C)(c1cc3cc(Cl)ccc3oc1=O)N2 (stereo not drawn),8.86% (active),1.99% (active),39.1%,67.1%,43.9%,47.6%,44.7%,43.8%,65.1%,25.4%,-3.39% (active),15.2%,62.2%,55.7%,17.5%,31.5%,52.9%,19.9%,–
Cc1ccc(-c2nc(C#N)c(S(=O)(=O)N3CCN(S(=O)(=O)c4ccccc4)CC3)o2)cc1,-48.1% (active),-24.5% (active),1.2% (active),19.5%,-1.2% (active),115%,-63.6% (active),1.2% (active),65.5%,4.76% (active),-1.54% (active),-19% (active),30.1%,-86.9% (active),-30.6% (active),-81.4% (active),56.2%,77.4%,–
Cn1cc(-c2cc(N)n3nc(-c4cn(C)c5ccccc45)cc3n2)c2cc(Cl)ccc21,4.5% (active),-8.66% (active),-91% (active),-13.9% (active),-34.5% (active),72.1%,-4.76% (active),-44.6% (active),-11.1% (active),-11.5% (active),-30.9% (active),63%,-71.9% (active),-35.3% (active),-69.9% (active),-89.1% (active),-73% (active),-50% (active),–
Nc1cccc(SCc2cc3ccccc3[nH]c2=O)c1,36.5%,33.1%,56.7%,63.6%,44.1%,80%,72.9%,65.2%,78.2%,67.8%,33.3%,46.7%,30.5%,23.5%,37.4%,50.3%,26.8%,0.625% (active),45.9%
CN(C)c1nc(NCCNS(=O)(=O)c2ccc(C(=O)/C=C/c3ccc(C(F)(F)F)cc3)cc2)nc(Nc2ccc(F)cc2)n1,-26.2% (active),0.159% (active),-62.1% (active),-68.9% (active),11.6%,66%,-40.6% (active),-86.7% (active),52.1%,-54.3% (active),15.7%,-71.2% (active),-81.1% (active),-77.1% (active),-78.6% (active),-59.1% (active),-95.7% (active),-78.9% (active),–
C#CCOc1ccc(/C=N/Nc2nc(-c3cc4cc(Br)ccc4oc3=O)cs2)cc1OC,80.2%,68.2%,65.7%,73.9%,47.8%,25.7%,83.1%,87.3%,86.8%,63.8%,51.1%,48.5%,78.7%,77.6%,41.9%,71.5%,39.6%,51.1%,26.8%
CCN(CC)c1ccc(/C=N/Nc2nc(-c3ccc(Br)cc3)cs2)c(O)c1,3.58% (active),38.4%,81.6%,91.5%,70.2%,103%,78.8%,61.3%,102%,95.3%,80.9%,37.4%,64.5%,10.5%,18.7%,18.3%,100%,86.3%,–
COc1ccc2oc(=O)c(C3(C)NC(=O)c4c(/C=C/C(=O)OC(C)(C)C)cccc4N3)cc2c1 (stereo not drawn),26.2%,28.5%,37.9%,60.9%,41.5%,51.2%,41.6%,55.4%,60%,36.6%,6.58% (active),3.69% (active),46.7%,63.8%,24.1%,30%,62.1%,47%,31.7%
COc1cc2c(c(OC)c1OC)C(=O)CC(c1cccc(NC(=O)[C@@H](N)CC(C)C)c1)O2 (stereo partly drawn),66.9%,108%,94.9%,112%,102%,109%,107%,97.9%,88.4%,99.8%,86%,94.3%,91.2%,107%,86.8%,101%,117%,97.2%,–
CCCCCCCS(=O)(=O)N1CCCC(C(=O)Nc2nc3ccc(NC(=O)c4ccc(F)c(OC)c4F)cc3s2)C1 (stereo not drawn),60.6%,41.3%,6.24% (active),65.1%,29.8%,57.4%,60.3%,40.2%,25.2%,46.8%,41.9%,55.8%,72.2%,64.6%,27.6%,25.1%,58.2%,63.8%,-4.4% (active)
CCCCCCCCc1ccc(C(=O)Nc2ccc(C)cc2C(=O)O)cc1C,88.2%,82.7%,93.2%,115%,102%,100%,98.2%,108%,93.1%,96.3%,94.4%,101%,105%,97.2%,93.8%,84%,106%,79.7%,–
O=C(Cn1nc(-c2ccccc2)ccc1=O)N/N=C/c1ccc(N2CCOCC2)cc1,85.9%,87.8%,102%,107%,93.9%,107%,113%,103%,86.6%,95.5%,69.4%,121%,97.6%,102%,83.8%,103%,113%,102%,–
CCCCc1c(Nn2cnnn2)no[n+]1[O-],36.9%,45.8%,42.1%,83.2%,55%,88.8%,35.8%,51.4%,58.6%,58.2%,51.5%,49.4%,46.5%,57.6%,24.5%,38.2%,78.8%,61.7%,49.3%
